Structures are written as SMILES. Records with an inconclusive call do not appear. Where a call stands in place of a potency, no number is given. Active and inactive are the calls of the source. Calls follow the shape of the dose curve; as a rule, active = well fitted curve in the direction sought with a large enough effect; inconclusive = small, poorly fitted or top-dose-only effect, or another doubt; inactive = no such curve, though single readings can be large; an effect the other way counts as inactive or inconclusive.

Test [1] has as its target ATP-dependent 6-phosphofructokinase (Trypanosoma brucei brucei) (UniProt O15648). In words: qHTS Assay to Find Inhibitors of T. brucei phosphofructokinase: hit validation (AID 492961).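 Also: luminescence reports ADP formed as PFK phosphorylates fructose-6-phosphate with ATP; series mostly up to about 51 µM.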 In a few lines:
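Reaction: 0.1 M triethanolamine pH 8.0, 5 mM MgCl2, F6P 0.5 mM, ATP 0.1 mM, PFK 1.25 nM, 45 min RT. Read-out: ADP-Glo luminescence. Analysis: concentration-response fits, classed by r2 and efficacy.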

The target in test [2] is Ubiquitin carboxyl-terminal hydrolase 1 (Homo sapiens) (UniProt O94782). Nature of the test: Inhibitors of USP1/UAF1: Pilot qHTS (AID 504865). Also: nearly all actives have a fitted effect of over 35% in size. Also: potency is read from the fitted curve at half-maximal effect. The method, boiled down: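 USP1/UAF1 complex (1nM) preincubated with compound 15 min at room temperature, then Ub-Rho substrate (150nM final) added. Fluorescence read kinetically at 480/540 nm, 6 reads every 60 seconds. Buffer: 50mM HEPES pH 7.8, 0.5mM EDTA, 0.1 mg/ml BSA, 1mM TCEP, 0.01% Tween-20.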
Ubiquitin carboxyl-terminal hydrolase 1 (Homo sapiens), sequence (O94782 whole entry, looked up): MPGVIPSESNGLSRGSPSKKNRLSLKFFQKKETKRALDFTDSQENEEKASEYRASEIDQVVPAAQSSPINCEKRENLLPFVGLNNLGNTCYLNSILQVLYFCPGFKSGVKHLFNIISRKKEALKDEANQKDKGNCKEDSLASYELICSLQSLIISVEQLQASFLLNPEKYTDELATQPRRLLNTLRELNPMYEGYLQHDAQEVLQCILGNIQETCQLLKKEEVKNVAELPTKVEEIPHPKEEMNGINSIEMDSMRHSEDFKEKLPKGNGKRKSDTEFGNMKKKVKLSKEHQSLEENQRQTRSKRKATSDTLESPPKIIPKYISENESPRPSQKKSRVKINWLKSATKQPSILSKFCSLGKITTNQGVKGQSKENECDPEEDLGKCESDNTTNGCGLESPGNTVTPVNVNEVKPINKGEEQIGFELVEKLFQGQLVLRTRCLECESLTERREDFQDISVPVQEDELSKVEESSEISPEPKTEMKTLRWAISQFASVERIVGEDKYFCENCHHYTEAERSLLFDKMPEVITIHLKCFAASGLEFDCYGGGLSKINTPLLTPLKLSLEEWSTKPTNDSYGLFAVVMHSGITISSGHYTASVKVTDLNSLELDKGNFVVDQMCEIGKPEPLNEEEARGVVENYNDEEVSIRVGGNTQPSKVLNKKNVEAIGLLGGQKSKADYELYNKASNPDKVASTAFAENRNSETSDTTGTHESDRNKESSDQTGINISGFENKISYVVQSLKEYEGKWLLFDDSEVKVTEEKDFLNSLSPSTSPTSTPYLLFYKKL
Background: Quantitative high-throughput screening tests each substance at several concentrations.

ATP-dependent 6-phosphofructokinase (Trypanosoma brucei brucei), sequence (O15648 whole entry, looked up): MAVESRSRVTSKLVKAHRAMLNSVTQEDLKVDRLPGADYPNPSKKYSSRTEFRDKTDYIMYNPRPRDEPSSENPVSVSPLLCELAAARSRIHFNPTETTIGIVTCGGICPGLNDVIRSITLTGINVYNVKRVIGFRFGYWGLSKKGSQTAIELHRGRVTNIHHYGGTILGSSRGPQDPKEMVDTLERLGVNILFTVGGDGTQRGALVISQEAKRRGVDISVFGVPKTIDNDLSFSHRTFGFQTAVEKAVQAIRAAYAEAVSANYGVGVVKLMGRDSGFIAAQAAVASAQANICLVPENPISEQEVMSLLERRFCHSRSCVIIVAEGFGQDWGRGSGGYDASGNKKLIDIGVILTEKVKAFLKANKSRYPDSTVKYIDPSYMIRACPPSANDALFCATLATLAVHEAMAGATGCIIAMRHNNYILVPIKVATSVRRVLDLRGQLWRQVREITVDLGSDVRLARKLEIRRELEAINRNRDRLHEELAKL

Turning to `CN1CCC(=C2c3ccccc3Sc3ccccc32)CC1`, the compound was classed as inactive in test [1]. For the same compound, the Potency in test [2] is 39.8 µM (active).
For `c1ccc(OCc2ccc(CCCN3CCOCC3)cc2)cc1`, in that order: “inactive” and “inactive”.
For `COCc1c(C(C)C)nc(C(C)C)c(/C=C/[C@@H](O)C[C@@H](O)CC(=O)O)c1-c1ccc(F)cc1`, in that order: “inactive” and “inactive”.
For `CC(C)COC(=O)c1ccc(N)cc1`, in that order: “inactive” and “inactive”.
In the case of `C[C@@H](CN(C)C)CN1c2ccccc2Sc2ccccc21`, in test [1], the outcome was inactive. For the same compound, the Potency result in test [2] was “inactive”.
For `COc1c2occc2c(OC)c2c(=O)cc(C)oc12`, in test [1], the call was inactive. In test [2], the Potency was 39.8 µM (active).
In the case of `CCN(CCCc1ccccc1)CCCc1ccccc1`, the outcome in test [1] was inactive. Moreover, the Potency entry in test [2] was “inactive”.
Turning to `CC(=O)OCC(=O)NCCCOc1cccc(CN2CCCCC2)c1`, the compound was classed as inactive in test [1]. Also, in test [2], the Potency entry is “inactive”.
As to `OC(CCN1CCCCC1)(c1ccccc1)c1ccccc1`, in test [1], the compound was classed as inactive. Also, the Potency result in test [2] was “inactive”.
Regarding `CCCCCCCCCCCCCCCC[N+](C)(C)CCN(Cc1ccc(OC)cc1)c1ncccn1`, in test [1], the result was inactive. Besides, in test [2], the Potency is 31.6 µM (active).
The corresponding values for `CN1CCN(C(c2ccccc2)c2ccccc2)CC1` are “inactive” and “inactive”.
As for `CCCCN1CCCC1C(=O)Nc1c(C)cc(C)cc1C` (centres undefined), in test [1], the outcome was inactive. Besides, in test [2], the Potency entry was “inactive”.
Regarding `CCN(CC)CCNC(=O)COc1ccc(Cl)cc1`, the compound was classed as inactive in test [1]. Further, the Potency result in test [2] is “inactive”.
As to `CCCCCC=CCC=CCCCCCCCC(=O)OCC`, the compound was classed as inactive in test [1]. The Potency entry in test [2] was “inactive”.
As to `O=C1OCCN1/N=C/c1ccc([N+](=O)[O-])o1`, the outcome in test [1] was inactive. In test [2], the Potency entry was “inactive”.
Regarding `Cc1ncc(CSSCc2cnc(C)c(O)c2CO)c(CO)c1O`, the call in test [1] was inactive. Also, the Potency result in test [2] is “inactive”.
In the case of `COc1cccc(CCc2ccccc2OCC(CN(C)C)OC(=O)CCC(=O)O)c1` (centres undefined), the outcome in test [1] was inactive. Besides, the Potency result in test [2] is “inactive”.

The record behind these values is PubChem BioAssay (NCATS).
